Assay results reported in the supplement of paper PMC7366291.
Structures can show the parent of a compound that is named as a salt.

The compounds below were run on Danio rerio Tg(wt1b:EGFP) embryo, pronephros (assay: fraction of imaged embryos annotated as normal kidney; higher = less nephrotoxic; extreme values may be limits of the assay). Settings: 25 µM; exposure: 24-48 hpf.
Method in brief: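 Zebrafish embryos carrying Tg(wt1b:EGFP) were dechorionated and exposed to 25 μM compound (0.5% DMSO) between 24 and 48 hpf at 28.5°C. Their pronephroi were imaged by widefield fluorescence, and each embryo was classed by hand from maximum projections. The measure is the fraction of embryos per treatment falling in the normal-kidney category.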

Row | Structure (SMILES) | fraction of imaged embryos annotated as normal kidney
1 | CC[C@H](C)C(=O)O[C@H]1C[C@H](O)C=C2C=C[C@H](C)[C@H](CC[C@@H](O)C[C@@H](O)CC(=O)O)[C@H]21 [Pravastatin] | 1
2 | N=C(N)NC(=O)Cc1c(Cl)cccc1Cl [Guanfacine hydrochloride] | 0.583
3 | CC(=O)OCC(=O)[C@@]12OC(C)(C)O[C@@H]1C[C@H]1[C@@H]3C[C@H](F)C4=CC(=O)C=C[C@]4(C)[C@@]3(F)[C@@H](O)C[C@@]12C [Fluocinonide] | 0.417
4 | O=C1c2cccc3c2[C@H](CCC3)CN1[C@@H]1CN2CCC1CC2 [Palonosetron hydrochloride] | 0.667
5 | Nc1ccc(O)c(C(=O)O)c1 [Mesalamine] | 0.917
6 | COCC(=O)Nc1c(I)c(C(=O)NCC(O)CO)c(I)c(C(=O)N(C)CC(O)CO)c1I (stereo not drawn) [Iopromide] | 0.917
7 | CCN(CC)CC(=O)Nc1c(C)cccc1C [Lidocaine hydrochloride] | 1
8 | Nc1ccn([C@H]2CC[C@@H](CO)O2)c(=O)n1 [Zalcitabine] | 0.917
9 | CCC[C@H](N[C@@H](C)C(=O)N1[C@H](C(=O)O)C[C@@H]2CCCC[C@@H]21)C(=O)OCC [Perindopril] | 0.917
10 | COc1ccc(NS(=O)(=O)c2ccc(N)cc2)nn1 [Sulfamethoxypyridazine] | 1
11 | CCOc1ccc(Cc2nccc3cc(OCC)c(OCC)cc23)cc1OCC [Ethaverine hydrochloride] | 0.583
12 | CC1Cc2ccccc2N1NC(=O)c1ccc(Cl)c(S(N)(=O)=O)c1 (stereo not drawn) [Indapamide] | 0.909
13 | CC(=O)Oc1ccc(C(c2ccc(OC(C)=O)cc2)c2ccccn2)cc1 [Bisacodyl] | 0.917
14 | CC1(C)[C@@H](OC(=O)CCC(=O)O)CC[C@]2(C)[C@H]3C(=O)C=C4[C@@H]5C[C@@](C)(C(=O)O)CC[C@]5(C)CC[C@@]4(C)[C@]3(C)CC[C@@H]12 [Carbenoxolone disodium salt] | 0.667
15 | O=c1n(CCCN2CCN(c3cccc(Cl)c3)CC2)nc2ccccn12 [Trazodone hydrochloride] | 1
16 | O=C(O)c1cc(=O)c2c(OCC(O)COc3cccc4oc(C(=O)O)cc(=O)c34)cccc2o1 [Cromolyn disodium salt] | 0.909
17 | CCCCc1ccc2[nH]c(NC(=O)OC)nc2c1 [Parbendazole] | 0

Row | Structure (SMILES) | fraction of imaged embryos annotated as normal kidney
18 | CC(=O)Oc1cccc2c1C(=O)c1c(OC(C)=O)cc(C(=O)O)cc1C2=O [Diacerein] | 0.833
19 | COC(=O)[C@@H]1[C@H]2C[C@H]3c4[nH]c5ccccc5c4CCN3C[C@@H]2CC[C@@H]1O [Yohimbine hydrochloride] | 0.727
20 | CC(C)(C)NC[C@H](O)c1ccc(O)c(CO)c1 [Levalbuterol hydrochloride] | 0.917
21 | O=C(N[C@H](CO)[C@H](O)c1ccc([N+](=O)[O-])cc1)C(Cl)Cl [Chloramphenicol] | 1
22 | CC[C@@H]1C(=O)OC[C@@H]1Cc1cncn1C [Pilocarpine nitrate] | 0.667
23 | O=C(O)Cc1ccc(-c2ccccc2)cc1 [Felbinac] | 0
24 | CCCCC1(COC(=O)CCC(=O)O)C(=O)N(c2ccccc2)N(c2ccccc2)C1=O [Suxibuzone] | 0.75
25 | CC(C)NC[C@H](O)COc1cccc2ccccc12 [(S)-propranolol hydrochloride] | 0.75
26 | CCOc1ccccc1OC(c1ccccc1)C1CNCCO1 (stereo not drawn) [Reboxetine mesylate] | 0.909
27 | CCC1(C)CC(=O)NC1=O (stereo not drawn) [Ethosuximide] | 0.833
28 | CO[C@@H]1[C@@H](OC(N)=O)[C@@H](O)[C@H](Oc2ccc3c(O)c(NC(=O)c4ccc(O)c(CC=C(C)C)c4)c(=O)oc3c2C)OC1(C)C [Novobiocin sodium salt] | 0.75
29 | C[C@@]1(O)CCOC(=O)C1 [Mevalonic-D, L acid lactone] | 0.75
30 | C(=C\c1ccccc1)/CN1CCN(C(c2ccccc2)c2ccccc2)CC1 [Cinnarizine] | 0.75
31 | C#C[C@]1(O)CC[C@H]2[C@@H]3[C@H](C)CC4=C(CCC(=O)C4)[C@H]3CC[C@@]21C [Tibolone] | 0.75
32 | COc1c2occc2c(OC)c2c(=O)cc(C)oc12 [Khellin] | 1
33 | CCN(CC)Cc1cc(Nc2ccnc3cc(Cl)ccc23)ccc1O [Amodiaquin dihydrochloride dihydrate] | 0.917
